Inconclusive results are not listed. Calls of active or inactive are those of the source. Calls follow the shape of the dose curve; as a rule, active = well fitted curve in the direction sought with a large enough effect; inconclusive = small, poorly fitted or top-dose-only effect, or another doubt; inactive = no such curve, though single readings can be large; an effect the other way counts as inactive or inconclusive.
What was measured:
[1] = qHTS Assay for Identifying Gametocytocidal Compounds (AID 743244);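 also: % is scaled to controls: 0 for no effect and ±100 for the full control effect; actives lower the fluorescent signal which means gametocytes are killed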; settings: P. falciparum 3D7 stage III-V gametocytes, alamarBlue, 72 h; max response: hits give low values
Procedure, shortened: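 Fluorescence at Ex 525/Em 598 nm, recorded 24 h after alamarBlue addition, reports residual metabolic activity of 3D7 gametocytes (stages III–V) following 72 h compound exposure at 37 °C, 5% CO2.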

[2] = qHTS assay for measurement of the activity of small molecule inhibitors on Zika virus induced Caspase-3 activity in human iPSC derived neural progenitor cells (hNPCs) (AID 1224857); also: % of control where 0% means no effect; nearly all actives have a fitted effect of over 65% in size
Procedure, shortened: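 Zika virus (2 FFU/cell) infection of human iPSC-derived NPCs, 6 h, following 1 h compound preincubation. Read-out: Caspase-Glo 3/7 luminescence.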

[3] = qHTS assay for measurement of the activity of small molecule inhibitors on Zika virus induced Caspase-3 activity in human astrocytoma cells (AID 1224859);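 also: plate controls were ZIKV-infected untreated cells for no effect and uninfected cells for full effect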
Procedure, shortened: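 Caspase activation in ZIKV-infected SNB-19 cells (2 FFU/cell, 6 h) measured by Caspase-Glo 3/7 luminescence after 30 min RT; compound pre-incubated 1 h; normalised to uninfected and infected controls.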

CCC1Nc2cc(Cl)c(S(N)(=O)=O)cc2S(=O)(=O)N1 (stereo not given)
inactive: max response [1] 7.47% | Potency [2] | outcome [3]

CCOc1cc(OCC)c(C(=O)CCC(=O)O)cc1OCC
inactive: max response [1] 11% | Potency [2] | outcome [3]

CCOC(=O)c1ccc(N)cc1
inactive: max response [1] 11.9% | Potency [2] | outcome [3]

COc1ccc(CCN(C)CCCN2CCc3cc(OC)c(OC)cc3CC2=O)cc1OC
inactive: max response [1] -9.4% | Potency [2] | outcome [3]

COc1cc(N)c(Cl)cc1C(=O)NC1CCN(Cc2ccccc2)CC1
inactive: max response [1] -0.971% | Potency [2] | outcome [3]

Nc1ccc(S(=O)(=O)NCc2ccccc2)cc1
inactive: max response [1] -10.6% | Potency [2] | outcome [3]

COc1ccccc1N1CCN(CCCCNC(=O)c2ccc(-c3ccc(C(C)=O)cc3)cc2)CC1
inactive: max response [1] 3.48% | Potency [2] | outcome [3]

CCN(CC)CCOC(=O)C(Cc1cccc2ccccc12)CC1CCCO1 (stereo not given)
inactive: max response [1] 7.43% | Potency [2] | outcome [3]

CC(=O)NO
inactive: max response [1] 6.13% | Potency [2] | outcome [3]

Cc1cccc(C)c1NC(=O)c1ccccc1C(=O)O
inactive: max response [1] -7.1% | Potency [2] | outcome [3]

— PubChem BioAssay (NCATS)
